Drawing on PubChem BioAssay AID743126 (The Scripps Research Institute Molecular Screening Center, 2013), this text covers inhibition for 88 molecules.

Molecules are shown by their SMILES. The whole screen tested about 370,000 compounds, of which about 2,100 (0.57%) were called active. This excerpt belongs to a sample that is enriched for actives. A number with no mark means an inactive call.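 How the source made its calls: active means inhibition above mean plus 3 SD of compounds lying within the high and low control bounds (cut at about 19% in these data); inactive means the rest.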

This assay deals with Group 3 secretory phospholipase A2 (Homo sapiens) (UniProt Q9NZ20). Briefly: HGIII-sPLA2 enzyme inhibition – biochemical, QFRET, BODIPY PC-A2 liposome substrate, primary screen (AID 743126).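 Further: 0% = median of test compound wells and 100% = no enzyme DMSO wells.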 The note with it: QFRET BODIPY PC-A2 liposome hydrolysis, fluorescence; at 12.2 µM; stronger effect = higher value.
Group 3 secretory phospholipase A2 (Homo sapiens), sequence (Q9NZ20 whole entry, looked up): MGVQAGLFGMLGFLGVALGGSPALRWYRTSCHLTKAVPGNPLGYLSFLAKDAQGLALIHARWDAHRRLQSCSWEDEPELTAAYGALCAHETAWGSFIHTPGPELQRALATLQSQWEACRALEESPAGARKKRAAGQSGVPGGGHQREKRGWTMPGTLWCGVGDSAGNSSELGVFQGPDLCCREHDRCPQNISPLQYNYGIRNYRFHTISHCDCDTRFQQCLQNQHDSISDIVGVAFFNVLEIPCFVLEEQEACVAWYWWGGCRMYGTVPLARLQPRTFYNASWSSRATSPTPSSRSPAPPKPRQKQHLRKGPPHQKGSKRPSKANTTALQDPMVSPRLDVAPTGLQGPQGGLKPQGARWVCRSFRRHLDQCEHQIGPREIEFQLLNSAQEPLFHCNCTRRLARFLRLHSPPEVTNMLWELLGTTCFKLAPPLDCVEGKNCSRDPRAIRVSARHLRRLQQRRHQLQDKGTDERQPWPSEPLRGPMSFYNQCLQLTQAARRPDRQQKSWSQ
`CCCCOCCCNC(=O)C[C@H]1C[C@@]2(C(=O)OC)C(=C[C@H](COCc3ccccc3)O[C@@H]2C)N(Cc2cccc3ccccc23)C1=O`: the inhibition (commonly the drop in the measured response relative to a control, in per cent) is -20.5%.

Regarding `C/C(=N\NC(=O)COc1c(C)cccc1C)c1cccs1`, the inhibition is 2.47%.

In the case of `Cc1ccc(S(=O)(=O)NCc2nc3ccccc3c(=O)n2N)cc1`, the inhibition was 2.93%.

Regarding `CCOCC(=O)NCc1ccc2c(c1)cc(C)n2C`, the inhibition is 12.3%.

For the molecule `N=C(N)SCc1cccc2ccccc12`, the inhibition was 35.3% (active).

For `CN1C(=O)c2cc(NS(C)(=O)=O)ccc2OC[C@@H]2O[C@@H](CC(=O)NCc3ccc(-c4ccccc4)cc3)CC[C@H]21`, the inhibition was -2%.

As for `Cc1ccc(C(=O)N(Cc2ccccn2)CC2CCCO2)cc1` (stereo not drawn), the inhibition was 1.49%.

In the case of `Cc1ccc(-c2nc(C3CCCN(S(=O)(=O)c4ccc(Br)s4)C3)no2)cc1` (stereo not drawn), the inhibition was 7.46%.

In the case of `C/C(Cc1ccccc1)=N\NC(=O)CNC(=O)c1ccc2c(c1)OCCO2`, the inhibition was -4.8%.

As to `Nc1ccc(Nc2ccccc2)cc1`, the inhibition is 19.5% (active).

For the molecule `COC(=O)C1CN(CC(C)C)CCS(=O)(=O)N1Cc1ccc(F)cc1` (stereo not drawn), the inhibition was 5.81%.

Turning to `Cc1ccc2[nH]c(C(=O)O)c(NC(=O)c3ccccc3[N+](=O)[O-])c2c1`, the inhibition was -10.3%.

In the case of `COc1ccccc1CC(=O)Nc1ccc(S(=O)(=O)N2CCCC2)cc1`, the inhibition is -5.06%.

Regarding `CCC(=O)c1c(CC)c2n3c1=CC[C@H]3CC(Br)C=2` (stereo partly drawn), the inhibition was 1.91%.

As to `COc1ccc(C(N)c2csc(NC(=O)Nc3cccc(C(F)(F)F)c3)n2)cc1` (stereo not drawn), the inhibition was 27.4% (active).

`COc1ccc(Cl)cc1C(=O)NNC(=S)NC(=O)/C=C/c1ccco1`: the inhibition is 2.13%.

As to `COCCn1c(SCC(=O)Nc2cc(Cl)ccc2OC)nc2c(c1=O)SC(C)C2` (stereo not drawn), the inhibition was -0.04%.

Take `COC(=O)C1CN(Cc2ccc(F)cc2)CCS(=O)(=O)N1Cc1ccc(Cl)cc1` (stereo not drawn): the inhibition was 0.13%.

With `CC(=O)OC12CCCN(C1)/C(=C/c1ccncc1)C2` (stereo not drawn), the inhibition is 8.67%.

Turning to `O=C1CC[C@@]23CCCN2C(=O)CCC[C@H]3[C@H]1Cc1ccccc1`, the inhibition is 3.91%.

In the case of `CCCc1cc(-c2n[nH]c(=S)n2Cc2ccccc2)cs1`, the inhibition was 2.87%.

On to `CC(C)CNS(=O)(=O)CC1NCCc2ccccc21` (stereo not drawn), for which the inhibition was 3.21%.

With `COc1ccccc1NC(=O)COC(=O)COc1ccccc1F`, the inhibition was -4.78%.

`CC(=O)NC(c1cccs1)c1cc(Br)c2cccnc2c1O` (stereo not drawn): the inhibition was 22% (active).

As to `O=C(COC(=O)c1ccccn1)NNC(=O)c1ccc(Br)cc1`, the inhibition was -1.11%.

Regarding `CSC1=NN(c2ccccc2)CN(c2ccccc2)N1C`, the inhibition is 21.7% (active).

Regarding `O=C(CN1CCCc2ccccc21)NCc1ccc(F)cc1`, the inhibition is 7.05%.

On to `O=C(Cc1c(Cl)cccc1Cl)NC1CC1`, for which the inhibition was 2.07%.

In the case of `COP(=O)(O)CNC(=O)OCc1ccccc1`, the inhibition is 2.13%.

On to `FC(F)(F)c1cccc(Cn2ccc3ccc(-c4ccc5ccn(Cc6ccccc6)c5c4)cc32)c1`, for which the inhibition was -7.36%.

`Oc1ccc(/C=C/c2c(F)cccc2F)c2cccnc12`: the inhibition is 16%.

As to `COc1ccc(N2CCN(CCNS(=O)(=O)c3ccc(C(C)(C)C)cc3)CC2)cc1`, the inhibition was -8.25%.

In the case of `COc1cccc(NC(=O)CCNS(=O)(=O)c2ccc3c(c2)oc(=O)n3C)c1`, the inhibition was 5.16%.

For `O=C(NN1C(=O)C2CCCCC2C1=O)c1ccco1` (stereo not drawn), the inhibition was -6.36%.

For `Cc1ccc(C(=O)NC23CC4CC(CC(C4)C2)C3)c(Cl)c1`, the inhibition was 15.2%.

For the molecule `Fc1ccccc1Cc1ccc(Cl)nn1`, the inhibition is 9.12%.

Take `CNC(=S)N/N=C/c1ccc(OCc2ccccc2)c(Br)c1`: the inhibition was 0.16%.

Turning to `CCCCOc1ccc(CSC(=N)N)cc1[N+](=O)[O-]`, the inhibition is 34.6% (active).

For `O=C(NNc1nc(N2CCCC2)nc(N2CCCC2)n1)c1ccccc1`, the inhibition is -2.93%.

Consider `O=C(NCCc1c[nH]c2ccccc12)OCc1cn(-c2c(F)cccc2F)nn1`, for which the inhibition was -62.2%.

With `CCCCn1c(N)c(N(CCOC)C(=O)COc2c(C)cccc2C)c(=O)[nH]c1=O`, the inhibition is 21.9% (active).

As for `O=C(C1CCCN1S(=O)(=O)c1ccccc1)N1CCc2ccccc2C1` (stereo not drawn), the inhibition is -2.35%.

With `CC(=O)c1cc(-c2ccc3ccccc3c2)c(=O)n2c1CCC2`, the inhibition was -7.07%.

With `C#CCCN([C@H](C(=O)OC)C(C)C)S(=O)(=O)c1ccc(F)cc1Br`, the inhibition was 3.19%.

Consider `Cc1[nH]c(N)nc(=S)c1CCCNc1ccccc1`, for which the inhibition was 23.8% (active).

As to `CCC[C@H]1C(=O)CC[C@@]23CCCN2C(=O)CCC[C@@H]13`, the inhibition is 9.16%.

Regarding `CCCCCCCCCCOC(=O)C[N+](C)(C)CC1CCCCC1O` (stereo not drawn), the inhibition was 19.3% (active).

With `N#Cc1ccccc1NC(=O)COc1c(Br)cc(Br)c2cccnc12`, the inhibition is 5.73%.

`c1ccc(C2=Nc3cccc4cccc(c34)N2)cc1`: the inhibition was 38.6% (active).

Turning to `CCC(NC(=O)C1C2C=CC3(CN(Cc4ccccc4)C(=O)C13)O2)c1ccccc1` (stereo not drawn), the inhibition was -3.46%.

For the molecule `Cc1ccccc1CN1CCCCC(NC(=O)Nc2ccccc2F)C1=O` (stereo not drawn), the inhibition is 4.74%.

Take `Cc1ccc(S(=O)(=O)N2CCOCC2)cc1C(=O)NC(=S)N(Cc1ccccc1)C(C)C`: the inhibition was 23.9% (active).

For `O=C(CSc1nc2ccccc2s1)N=Nc1c(O)[nH]c2ccccc12`, the inhibition was -40.6%.

Turning to `C#CCNC(=O)C[C@H]1C[C@@]2(C(=O)OC)C(=C[C@H](C(C)C)O[C@@H]2C2CC2)N(Cc2ccco2)C1=O`, the inhibition is 3.7%.

For `Nn1c(SCC(=O)Nc2cccc3ccccc23)nnc1-c1cc(-c2ccc(F)cc2)n[nH]1`, the inhibition is -0.61%.

For `Cc1nn(C)cc1C(=O)NNC(=S)Nc1ccc(Cl)cc1`, the inhibition was 7.95%.

For the molecule `CCc1cc(C(c2ccccc2OC)N2CCOCC2)c(NC(=O)c2ccccc2)s1` (stereo not drawn), the inhibition is -10.3%.

In the case of `NC(=O)C1(Nc2ccc(-c3ccccc3)cc2)CCCC1`, the inhibition was 0.79%.

Consider `CC1CCN(c2ccc(C(=O)O)cc2NS(=O)(=O)c2ccc(Br)s2)CC1`, for which the inhibition was -18.5%.

Regarding `CN(C)CC(=O)N[C@@H]1C[C@@H]2O[C@H](CO)CC[C@@H]2O[C@@H]1CCc1ccc(C#Cc2ccccc2)cc1`, the inhibition was -19.5%.

Regarding `Cc1ccc(C2CC(c3cccc(C)c3)n3nc(N)nc3N2)cc1` (stereo not drawn), the inhibition was 25.2% (active).

Take `NC(Cc1ccc(F)cc1)c1csc(Nc2nncc3ccccc23)n1` (stereo not drawn): the inhibition is 9.76%.

For the molecule `Cc1nc(CNc2ncnc3ccc(-c4ccc5c(c4)OCO5)cc23)cs1`, the inhibition is -8.39%.

`CC(C(=O)Nc1ccc(F)c(F)c1F)N1CCCCCC1` (stereo not drawn): the inhibition was 7.49%.

On to `COC(=O)C(C)n1cnc2c(nnn2-c2ccc(F)cc2)c1=O` (stereo not drawn), for which the inhibition is 21.6% (active).

Regarding `C=C(C)C1CC23C(=O)C4(C(=O)c5ccccc5)C[C@@]5(C)CCC(CC2C1(C)C)(C4=O)C35OC` (stereo partly drawn), the inhibition was 4.03%.

For `CC(NC(=O)COC(=O)C1CCN(S(=O)(=O)c2ccccc2C(F)(F)F)CC1)c1ccccc1` (stereo not drawn), the inhibition was -13.3%.

As for `O=C(c1cn(-c2ccccc2)nc1-c1cccnc1)N1CCN(S(=O)(=O)c2ccccc2F)CC1`, the inhibition is -9.4%.

Regarding `COc1cccc(CNC(=O)C2CCCN(c3nc4ccccc4o3)C2)c1OC` (stereo not drawn), the inhibition is 10.2%.

Consider `Cc1cccc(N(Cc2ccccc2)C(=O)c2cc(S(=O)(=O)N3CCOCC3)ccc2F)c1`, for which the inhibition was -1.09%.

Consider `Cc1ccc(C2Nc3ccccc3C(=O)N2CCN2CCNC2=O)cc1` (stereo not drawn), for which the inhibition was 19.3% (active).

For the molecule `COc1cc(C(=O)NNC(=O)c2ccc(S(=O)(=O)N3CCCCC3)cc2)cc(OC)c1OC`, the inhibition was -8.86%.

On to `O=C(NCc1ccco1)C1CCCN(S(=O)(=O)c2ccc(Cl)s2)C1` (stereo not drawn), for which the inhibition was -7.36%.

Consider `CCN(CC)C(=O)CC[C@H]1CC[C@]2(CCCN(Cc3ccc(Cl)cc3)C2)O1`, for which the inhibition is 6.37%.

Turning to `C=CCN1C(=O)[C@@H](CC(=O)NCCCCc2ccccc2)[C@]2(C(=O)OCC)CCCCC/C=C/12`, the inhibition is -9.75%.

As for `CCOC(=O)[C@@]12CCC3=C1N(CCC3)C(=O)[C@H](CC(=O)N1CCN(C(=O)c3ccco3)CC1)C2`, the inhibition is 8.67%.

As to `Cc1ccc(C)c(S(=O)(=O)Nc2cc(C)on2)c1`, the inhibition was 6.47%.

For the molecule `FC(F)(F)c1cccc(NC(=S)OC2CCC23CCC(c2ccccc2)CC3)c1` (stereo not drawn), the inhibition is -7.1%.

On to `Cc1ccc(NC(=O)Nc2cc(C)nn2-c2ccccc2)cc1`, for which the inhibition is 3.2%.

In the case of `COc1ccc(C(=O)NNc2cc(C)nc(NNC(=O)c3ccc(OC)cc3)n2)cc1`, the inhibition is -3.83%.

`O=C(NNc1ccccn1)c1ccc(Cl)nc1`: the inhibition is 21.1% (active).

For `O=C(Nc1ccc(Br)cc1)OCCN1C(=O)CCC12CCC(c1ccccc1)CC2` (stereo not drawn), the inhibition was -1.44%.

On to `CCOc1ccc(-n2c(SCC(=O)Nc3cc(C)c(NC(=O)c4ccccc4)cc3OC)nnc2-c2cccc(Cl)c2)cc1`, for which the inhibition was 2%.

In the case of `CN(C)[C@H]1CCN(c2cccc3c2S(=O)(=O)N2CC[C@H](C2)O3)C1`, the inhibition was -0.04%.

Regarding `COc1cc(NS(=O)(=O)c2ccc3ccccc3c2)c2ncccc2c1`, the inhibition was 23.8% (active).

As to `c1coc(CCNc2ncnc3ccc(-c4ccc5c(c4)OCO5)cc23)c1`, the inhibition is -19.4%.

`O=C(OC12CC3CC(CC(C3)C1)C2)c1ccc(NCc2cc(O)ccc2O)cc1`: the inhibition is 42.5% (active).

`Cc1ccc(-n2c(SCC(=O)Nc3ccc(S(=O)(=O)Nc4nccs4)cc3)nnc2-c2ccccn2)cc1`: the inhibition was -36.9%.
